Our source for the growth values is PubChem BioAssay (NCI).

About 83,000 compounds went through this panel and 20% of them were active in at least one assay; those are over-represented in the sample as a whole.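 Single-concentration screen, 48 h exposure, 96-well plates. Endpoint: percent growth. Below 10 = active.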 A number with no mark means an inactive call. The source made the active and inactive calls.

The test concerns MDA-MB-468 breast. As to the kind of experiment: NCI-60 one-dose screen, 48 h (100 = growth as untreated, 0 = no growth, -100 = all killed). To be noted: 10 µM unless noted.
`O=c1oc2ccc(I)cc2c(=O)n1-c1ccc(Cl)cc1F`: the growth is 0.339% (active).
The same measure for `O=C(OCC(O)C1OC(c2ccccc2)OC(COC(=O)c2ccccc2)C1O)c1ccccc1` (stereo not given): 100%; for `Cn1cc(-c2csc(-c3cn(CCO)c4ccc(F)cc34)n2)c2cccnc21`: -16.5% (active).
Turning to `COc1cccc(/C=C2\CCc3ccccc3C2=O)c1`, the growth was 63.9%.
Consider `CC1(C)CCC(=NNC(N)=S)CC1`, for which the growth is 103%.
As for `C=CCNc1nnc(C)s1`, the growth is 104%.
The same measure for `CNc1nc(NC)c2cn[nH]c2n1`: 94.8%; for `Cc1ccc(NC(=O)c2ccc(CN3CCN(C)CC3)cc2)cc1Oc1ccc(-c2[nH]nc3ncnc(N)c23)cc1`: 59.3%.
As for `Cn1cc(-c2csc(-c3cn(C)c4ncccc34)n2)c2ccccc21`, the figure is 18%; as for `CCOc1cccc(/C=N/NC(=O)c2ccc(Nc3ccnc(C(F)(F)F)c3)cc2)c1O`, -20.9% (active).
The same measure for `COc1cccc(-c2nnc(COc3ccc(-c4nc5ccccc5[nH]4)cc3OC)o2)c1`: 84.6%; for `CCNC(=O)N1CCc2cc(OC)c(OCCc3ccc(OC)cc3)cc2C1c1ccc(OC)cc1C` (stereo not given): 12.6%; for `O=C(C(Br)Br)C(Br)C(Br)c1ccccc1` (stereo not given): 9.8% (active).
Consider `C=C(C[n+]1ccccc1)[C@@H]1CC[C@]2(C(=O)OC)CC[C@]3(C)[C@H](CC[C@@H]4[C@@]5(C)CCC(=O)C(C)(C)[C@@H]5CC[C@]43C)[C@@H]12`, for which the growth was 7.22% (active).
As for `O=C(CCN1CCOCC1)Nc1ccc(Cn2nnc3c2C(=O)c2nnn(Cc4ccc(NC(=O)CCN5CCOCC5)cc4)c2C3=O)cc1`, the figure is -72.2% (active).
